Laboratory results taken from article PMC6212790, “How bacterial xenogeneic silencer rok distinguishes foreign from self DNA in its resident genome”.
Whole data set: some 33,000 sequences, median “e-score” near -0.037, cut for the highest 2% near 0.34. The sample holds the highest values, similar sequences and a random draw of the others, so the mix is not that of the screen.

Target: T1, GST-Rok (full length) (Bacillus subtilis subsp. subtilis str. …, UniProt O34857 1-191)
T1 sequence: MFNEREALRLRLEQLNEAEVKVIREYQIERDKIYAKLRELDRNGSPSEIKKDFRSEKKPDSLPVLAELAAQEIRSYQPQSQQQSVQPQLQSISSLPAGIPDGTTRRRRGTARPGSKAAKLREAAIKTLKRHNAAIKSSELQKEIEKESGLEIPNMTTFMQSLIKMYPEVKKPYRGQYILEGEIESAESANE
Experiment: protein binding microarray; Rok is a gene silencer of Bacillus subtilis; high values mean tight binding
Details: protein: recombinant; tags: GST (pTH5325, pDEST15-Magic modified); dsDNA, one strand shown
Method in brief: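 Each has a 25-mer constant primer and a 35-mer variable part from a de Bruijn sequence of order 10, covering every non-palindromic 8-mer at least 32 times (palindromic 16). Preference for each 8-mer is given as a rank-based, unitless enrichment score (E-score). Its range runs from 0.5 (most favored) to −0.5 (most disfavored).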

First: CGTCGCAA
Second: ATAACTAG
The binding signal of the first is lower: -0.166 E-score for the first, 0.243 E-score for the second.

First: AGAACTAA
Second: ATAACTAT
The binding signal of the first is lower: 0.254 E-score for the first, 0.407 E-score for the second.

Compared with AGAACTAT, ATAACTAA is lower in binding signal: 0.381 E-score for the first, 0.26 E-score for the second.

Compared with AGAACTAG, CATGCTGA is lower in binding signal: 0.298 E-score for the first, -0.132 E-score for the second.

First: AGTGGTCC
Second: GTCCCGGA
The binding signal of the first is lower: -0.177 E-score for the first, -0.141 E-score for the second.

Going from GATCATTA to AATCATTA, the binding signal falls from 0.355 E-score to 0.158 E-score.

Going from CATCATTA to GGTAGTAA, the binding signal rises from 0.0295 E-score to 0.335 E-score.

Going from TGTTGTAA to TGTAGGAA, the binding signal falls from 0.142 E-score to 0.0806 E-score.

Compared with AGTAGTAA, CGTAGTAA is lower in binding signal: 0.384 E-score for the first, 0.198 E-score for the second.

First: TGTAGTAA
Second: ACTGGACG
The binding signal of the first is higher: 0.349 E-score for the first, 0.057 E-score for the second.

Compared with TCAAGTAA, AGTAGACA is lower in binding signal: 0.154 E-score for the first, 0.0413 E-score for the second.

Compared with ATAATCTC, GTAATCTA is higher in binding signal: 0.161 E-score for the first, 0.245 E-score for the second.

Compared with CTAATCTC, CTAATCAA is higher in binding signal: 0.0718 E-score for the first, 0.165 E-score for the second.

First: ATAATCTA
Second: CTAATCTA
The binding signal of the first is lower: 0.352 E-score for the first, 0.362 E-score for the second.

Going from ATGCATGG to AACCTACG, the binding signal falls from 0.0449 E-score to 9.3e-05 E-score.

First: CCAACTGC
Second: AGGTTTAA
The binding signal of the first is lower: -0.00979 E-score for the first, 0.00862 E-score for the second.

First: CTATACCA
Second: ATATACCC
The binding signal of the first is higher: 0.258 E-score for the first, 0.188 E-score for the second.

First: GTATACCA
Second: AGATACCG
The binding signal of the first is higher: 0.311 E-score for the first, 0.12 E-score for the second.

First: ATATACCA
Second: ATATACCG
The binding signal of the first is higher: 0.411 E-score for the first, 0.385 E-score for the second.

First: CATTAATC
Second: AACGGTCT
The binding signal of the first is higher: 0.219 E-score for the first, -0.0396 E-score for the second.

First: GTCCCGCA
Second: CGCGGTTA
The binding signal of the first is lower: -0.196 E-score for the first, -0.0283 E-score for the second.

Compared with ATAAATAC, CTAAATAC is higher in binding signal: 0.276 E-score for the first, 0.351 E-score for the second.

Compared with GTAAATAC, CTAAATAG is lower in binding signal: 0.352 E-score for the first, 0.172 E-score for the second.

Compared with GTAAATAA, CTAAATAA is higher in binding signal: 0.234 E-score for the first, 0.251 E-score for the second.

Compared with CAAGCAGC, TAGTTATA is higher in binding signal: -0.0674 E-score for the first, 0.382 E-score for the second.

Going from GAGTTATA to TAGTTACA, the binding signal rises from 0.222 E-score to 0.349 E-score.

First: AAGTTACA
Second: CAGTTATA
The binding signal of the first is lower: 0.18 E-score for the first, 0.288 E-score for the second.

Going from CAGTTACA to AGCTGAAG, the binding signal falls from 0.24 E-score to 0.0654 E-score.

Going from AACGCCTA to ACTTAACC, the binding signal rises from -0.101 E-score to 0.121 E-score.

First: ATACCGAT
Second: ATACCGAG
The binding signal of the first is higher: 0.342 E-score for the first, 0.116 E-score for the second.

Compared with ATACCGAC, GTTGGCGA is lower in binding signal: 0.0836 E-score for the first, -0.0273 E-score for the second.

First: GGAGCAGA
Second: CGCCTTCA
The binding signal of the first is lower: -0.132 E-score for the first, 0.0118 E-score for the second.

Going from TAGCAGGA to ACCAAGGT, the binding signal falls from -0.0921 E-score to -0.0988 E-score.

Compared with GACACGAC, GGTAGTCA is higher in binding signal: -0.0441 E-score for the first, 0.125 E-score for the second.

First: GTTAGTTA
Second: CGTAGTTA
The binding signal of the first is higher: 0.258 E-score for the first, 0.127 E-score for the second.

First: GGTAGTTA
Second: AGTAGTGA
The binding signal of the first is higher: 0.413 E-score for the first, 0.0919 E-score for the second.

First: ATTAGTTC
Second: ATTAGTTG
The binding signal of the first is lower: 0.172 E-score for the first, 0.334 E-score for the second.

Compared with CGTAGTTC, AGTAGTTC is higher in binding signal: 0.255 E-score for the first, 0.413 E-score for the second.

First: ACTAGTTG
Second: AGTAGTTG
The binding signal of the first is lower: 0.313 E-score for the first, 0.388 E-score for the second.

Going from AGTAGTTA to GTAAGAAA, the binding signal falls from 0.434 E-score to 0.327 E-score.

Going from CGTACAAC to CGGAGGAA, the binding signal falls from 0.103 E-score to -0.194 E-score.

Going from ACAATGAC to AAAGACAA, the binding signal rises from 0.00584 E-score to 0.02 E-score.

Going from GTTATTCA to ATAGGTCC, the binding signal rises from 0.0398 E-score to 0.123 E-score.

First: CTAAGGCC
Second: AATATTCT
The binding signal of the first is lower: -0.158 E-score for the first, 0.338 E-score for the second.

Going from AATATTGG to AATATTGA, the binding signal rises from 0.103 E-score to 0.287 E-score.

First: AATATTCC
Second: AATATTGT
The binding signal of the first is lower: 0.131 E-score for the first, 0.34 E-score for the second.

First: AATATTCG
Second: TGCGGGAA
The binding signal of the first is higher: 0.255 E-score for the first, -0.19 E-score for the second.

First: CTAAGCCA
Second: GGTTAGTA
The binding signal of the first is lower: 0.0287 E-score for the first, 0.0365 E-score for the second.

Going from CGTCGTTC to GAACCGAC, the binding signal rises from -0.0713 E-score to -0.0645 E-score.

Compared with CGAAGAAA, AGAAATTC is higher in binding signal: 0.195 E-score for the first, 0.228 E-score for the second.

First: CGAAATTA
Second: CGAAATTC
The binding signal of the first is lower: 0.269 E-score for the first, 0.341 E-score for the second.

First: GCAACCAC
Second: CGAATCTA
The binding signal of the first is lower: 0.0207 E-score for the first, 0.305 E-score for the second.

Compared with AGAATCTG, GGAATCAA is higher in binding signal: -0.0414 E-score for the first, 0.103 E-score for the second.

First: GGAATCTA
Second: AGAATCTC
The binding signal of the first is higher: 0.363 E-score for the first, 0.0678 E-score for the second.

First: AGAATCTA
Second: CGGAATTA
The binding signal of the first is higher: 0.337 E-score for the first, 0.239 E-score for the second.

Compared with GAAGGTTA, GCACTCAA is lower in binding signal: -0.0133 E-score for the first, -0.134 E-score for the second.

First: ACCGGACC
Second: ACGGTACG
The binding signal of the first is lower: -0.0925 E-score for the first, -0.0886 E-score for the second.

Compared with CCTCACCG, AAACTAAT is higher in binding signal: -0.0671 E-score for the first, 0.332 E-score for the second.

First: AAACTAAC
Second: CAACTACC
The binding signal of the first is lower: 0.233 E-score for the first, 0.303 E-score for the second.

First: AGACTACC
Second: AAACTACC
The binding signal of the first is lower: 0.249 E-score for the first, 0.475 E-score for the second.

Compared with ACACTACG, CAACTACG is higher in binding signal: -0.0357 E-score for the first, 0.12 E-score for the second.

First: AGACTACT
Second: AAACTACT
The binding signal of the first is lower: 0.209 E-score for the first, 0.484 E-score for the second.

First: AAACTAAG
Second: ACACTACT
The binding signal of the first is higher: 0.345 E-score for the first, 0.236 E-score for the second.

Compared with AAACTACG, ATGCGGCA is lower in binding signal: 0.377 E-score for the first, 0.0193 E-score for the second.

Going from CACCTAAC to CTTCATAC, the binding signal falls from 0.06 E-score to 0.0169 E-score.

Compared with ATGCAGGA, ATAGAGAG is lower in binding signal: 0.0987 E-score for the first, -0.0418 E-score for the second.

Compared with AGAAAACC, AGCAAGCG is higher in binding signal: -0.176 E-score for the first, -0.0451 E-score for the second.

First: GCTGGAGA
Second: ATTCGCAC
The binding signal of the first is lower: -0.105 E-score for the first, -0.0552 E-score for the second.

Compared with ATTAGGCC, AAACTACA is higher in binding signal: -0.131 E-score for the first, 0.408 E-score for the second.

First: AAACTAAA
Second: CAACTACA
The binding signal of the first is higher: 0.324 E-score for the first, 0.18 E-score for the second.

First: GCACTACC
Second: TAACTACA
The binding signal of the first is lower: -0.000872 E-score for the first, 0.441 E-score for the second.

Going from GAACTACA to GAACTACC, the binding signal rises from 0.222 E-score to 0.338 E-score.

Compared with TCACTACA, TGACTACA is higher in binding signal: 0.0227 E-score for the first, 0.197 E-score for the second.

Going from TAGGCTAA to ATATCGAT, the binding signal rises from -0.112 E-score to 0.316 E-score.

First: AAGTCTGA
Second: CTAGGAAC
The binding signal of the first is lower: -0.121 E-score for the first, -0.0546 E-score for the second.

Compared with CCTAGCTA, ACTAGCTA is higher in binding signal: 0.107 E-score for the first, 0.347 E-score for the second.

Going from CGTAGCGA to GGTAGCTA, the binding signal rises from 0.0631 E-score to 0.341 E-score.

First: CGTAGCTC
Second: GGTAGCAA
The binding signal of the first is lower: 0.0159 E-score for the first, 0.241 E-score for the second.

Going from GCTAGCTA to CGTAGCTA, the binding signal rises from 0.156 E-score to 0.365 E-score.

Going from AGTAGCTA to AGTAGCTG, the binding signal falls from 0.386 E-score to 0.204 E-score.

First: GGTAGCGA
Second: AGTAGCTC
The binding signal of the first is lower: 0.0576 E-score for the first, 0.0983 E-score for the second.

First: GTTGAGGA
Second: CATTACCA
The binding signal of the first is lower: -0.0613 E-score for the first, 0.14 E-score for the second.

Going from CAGTAACG to AAACTATT, the binding signal rises from 0.112 E-score to 0.458 E-score.

Compared with TAACTAAA, AAACTATA is higher in binding signal: 0.151 E-score for the first, 0.396 E-score for the second.

First: AAACTCTT
Second: AAACTATG
The binding signal of the first is lower: 0.188 E-score for the first, 0.195 E-score for the second.

First: CAACTATC
Second: GAACTATA
The binding signal of the first is lower: 0.192 E-score for the first, 0.289 E-score for the second.

Compared with ACACTATA, CAACTATA is higher in binding signal: 0.245 E-score for the first, 0.307 E-score for the second.

Compared with TAACTATA, GAACTATC is lower in binding signal: 0.341 E-score for the first, 0.292 E-score for the second.

In the case of AAACTATC, the binding signal is reported as 0.412 E-score.
